Here are results for 17 molecules from PubChem BioAssay.

Activity calls are given as the source filed them.

Assay [1] in a line: compounds binding Alexa647 anti-His antibody – biochemical, small-molecule microarray, 635 nm fluorescence, artefact control for SMM control protein annotation, primary screen (AID 1128).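 Also: score merges feature fluorescence with signal-to-noise for each printed compound spot.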 To be noted: higher = more signal.
Assay [2] relates to Human papillomavirus type 1a E7 protein (residues 1-88). The assay is described as follows: HPV1a E7 small-molecule binders, primary screen, biochemical, small-molecule microarray, residues 1-88, 635 nm (AID 1129). As to conditions: small-molecule microarray binding, fluorescence 635 nm; higher = more signal.
For assay [3], the target named is Focal adhesion kinase 1 (Homo sapiens) (UniProt Q05397). The assay is described as follows: PTK2 protein binding on printed compound slides – biochemical, small-molecule microarray, 635/667 nm fluorescence, BSA, DTT, primary screen (AID 1130).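 Also: composite of spot emission at 667 nm and signal to noise over triplicate slides.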 As to conditions: 635 nm fluorescence, higher = more signal.
Chain of Focal adhesion kinase 1 (Homo sapiens) (Q05397 whole entry, looked up): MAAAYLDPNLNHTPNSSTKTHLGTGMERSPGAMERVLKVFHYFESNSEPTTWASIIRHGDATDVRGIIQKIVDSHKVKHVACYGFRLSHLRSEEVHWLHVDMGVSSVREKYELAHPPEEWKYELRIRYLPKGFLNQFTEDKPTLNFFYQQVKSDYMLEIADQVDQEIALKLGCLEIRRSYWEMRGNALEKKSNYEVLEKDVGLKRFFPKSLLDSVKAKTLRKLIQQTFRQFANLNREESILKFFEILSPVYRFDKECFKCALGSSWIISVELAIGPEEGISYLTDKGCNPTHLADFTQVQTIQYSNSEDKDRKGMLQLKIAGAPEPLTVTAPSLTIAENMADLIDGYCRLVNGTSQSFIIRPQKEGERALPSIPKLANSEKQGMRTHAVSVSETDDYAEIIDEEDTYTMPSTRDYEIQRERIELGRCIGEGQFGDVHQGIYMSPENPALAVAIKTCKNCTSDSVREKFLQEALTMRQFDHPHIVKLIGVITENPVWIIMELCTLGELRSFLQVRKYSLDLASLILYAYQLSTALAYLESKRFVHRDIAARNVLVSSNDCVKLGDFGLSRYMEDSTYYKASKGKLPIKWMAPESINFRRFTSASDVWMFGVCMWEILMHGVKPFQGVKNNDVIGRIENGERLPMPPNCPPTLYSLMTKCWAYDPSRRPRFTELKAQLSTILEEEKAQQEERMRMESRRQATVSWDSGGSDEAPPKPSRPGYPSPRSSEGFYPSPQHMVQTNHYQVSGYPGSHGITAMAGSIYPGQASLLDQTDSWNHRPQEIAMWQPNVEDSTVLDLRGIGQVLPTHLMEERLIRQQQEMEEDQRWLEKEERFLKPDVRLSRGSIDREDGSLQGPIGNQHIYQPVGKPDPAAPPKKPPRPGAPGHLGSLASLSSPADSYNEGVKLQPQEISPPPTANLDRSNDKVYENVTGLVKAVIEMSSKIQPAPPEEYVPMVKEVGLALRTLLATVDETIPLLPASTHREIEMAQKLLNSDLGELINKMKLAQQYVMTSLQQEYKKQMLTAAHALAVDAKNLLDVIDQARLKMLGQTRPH
Assay [4] deals with Fibrinogen (Alexa647-labelled). Put plainly: Alexa647-fibrinogen binding to printed small molecules – biochemical, small-molecule microarray, 635/667 nm fluorescence, artefact control for SMM control-protein annotation, profiling panel (AID 1131).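 Also: z-score merges 667 nm fluorescence with per-spot signal-to-noise over triplicate slides.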 As to conditions: fibrinogen-A647 binding fluorescence, higher = more signal.
Assay [5] has as its target Follistatin (Homo sapiens) (UniProt P19883). The assay is described as follows: FST protein binding to printed compounds – biochemical, small-molecule microarray, 635/667 nm fluorescence, primary screen (AID 1132). As to conditions: 635 nm fluorescence, higher = more signal.
For assay [6], the target named is Fibroblast growth factor 2 (Homo sapiens) (UniProt P09038). The assay is described as follows: basic fibroblast growth factor binding to printed compounds – biochemical, small-molecule microarray, 635/667 nm fluorescence, primary screen (AID 1133). To be noted: FGF2, fluorescence 635/667, higher = more signal.
Chain of Fibroblast growth factor 2 (Homo sapiens) (P09038 whole entry, looked up): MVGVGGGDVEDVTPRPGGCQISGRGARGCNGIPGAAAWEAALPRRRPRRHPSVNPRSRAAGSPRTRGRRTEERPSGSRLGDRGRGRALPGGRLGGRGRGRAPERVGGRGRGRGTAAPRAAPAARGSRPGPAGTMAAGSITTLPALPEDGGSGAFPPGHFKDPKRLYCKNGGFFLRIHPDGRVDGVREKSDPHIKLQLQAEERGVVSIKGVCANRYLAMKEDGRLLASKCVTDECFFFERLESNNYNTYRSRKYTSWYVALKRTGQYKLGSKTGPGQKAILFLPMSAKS
The nature of assay [7]: JC-1 mitochondrial potential readout, lung cancer cells – cell-based, A549, JC-1 fluorescence, basal, 24 h, 100 nL, profiling panel (AID 1138).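 Also: A549 lung adenocarcinoma cells under basal conditions with no added stimulus; test concentration not given here.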 As to conditions: higher = more signal.
The next assay has as its system Lefty1. The assay is described as follows: Lefty1 protein binding to printed compounds – biochemical, small-molecule microarray, 635/667 nm fluorescence, primary screen (AID 1139). To be noted: fluorescence 635/667, higher = more signal.
For assay [8], the system named is wheat germ agglutinin (Triticum aestivum), Alexa647-labelled. The assay is described as follows: Alexa647-WGA lectin binding to printed small molecules – biochemical, small-molecule microarray, 635/667 nm fluorescence, artefact control for SMM control-protein annotation, profiling panel (AID 1140).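 Also: score merges 667 nm feature emission with signal to noise over triplicate slides.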 As to conditions: WGA-A647 binding, 635 nm fluorescence, higher = more signal.

Assay [9] deals with Luciferin 4-monooxygenase (Photinus pyralis) (UniProt P08659). Put plainly: inhibition of purified Photinus pyralis luciferase – biochemical, luminescence, purified enzyme, 2006 set, primary screen (AID 1141).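 Also: cell-free assay with purified firefly luciferase at 100 ng per well in PBS; test concentration not given here.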 To be noted: purified firefly luciferase, SteadyGlo luminescence, 30 min; higher = more signal, called active from +8 up or from −8 down.
Chain of Luciferin 4-monooxygenase (Photinus pyralis) (P08659 whole entry, looked up): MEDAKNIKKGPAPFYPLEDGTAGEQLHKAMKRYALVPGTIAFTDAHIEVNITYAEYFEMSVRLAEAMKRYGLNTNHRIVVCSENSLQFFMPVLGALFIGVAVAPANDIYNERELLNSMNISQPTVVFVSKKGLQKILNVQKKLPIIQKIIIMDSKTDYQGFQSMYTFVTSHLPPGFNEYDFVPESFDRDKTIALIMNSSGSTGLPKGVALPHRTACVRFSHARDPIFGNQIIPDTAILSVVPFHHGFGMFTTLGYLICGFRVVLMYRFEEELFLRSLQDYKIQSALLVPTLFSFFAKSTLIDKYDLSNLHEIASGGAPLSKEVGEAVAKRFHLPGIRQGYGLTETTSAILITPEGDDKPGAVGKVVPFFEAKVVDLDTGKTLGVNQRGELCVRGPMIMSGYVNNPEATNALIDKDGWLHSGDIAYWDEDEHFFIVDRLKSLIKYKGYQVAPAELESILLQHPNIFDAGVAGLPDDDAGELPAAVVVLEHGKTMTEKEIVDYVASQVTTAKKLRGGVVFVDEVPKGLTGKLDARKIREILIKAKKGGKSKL

Chain of Follistatin (Homo sapiens) (P19883 whole entry, looked up): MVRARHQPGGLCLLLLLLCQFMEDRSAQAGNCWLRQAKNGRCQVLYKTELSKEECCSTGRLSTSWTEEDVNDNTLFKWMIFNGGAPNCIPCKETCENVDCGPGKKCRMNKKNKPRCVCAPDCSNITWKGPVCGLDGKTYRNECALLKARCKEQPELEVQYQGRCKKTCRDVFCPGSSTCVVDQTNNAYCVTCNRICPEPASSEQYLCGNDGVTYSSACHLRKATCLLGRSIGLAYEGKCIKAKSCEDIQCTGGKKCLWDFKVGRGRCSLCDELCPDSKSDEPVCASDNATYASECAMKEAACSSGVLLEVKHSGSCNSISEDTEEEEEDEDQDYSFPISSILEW

`CN(C)CCCCNC(=O)[C@@H]1C[C@@H]2C(=O)N[C@@H](CCCCN)C(=O)N2[C@@H]1c1ccc(O)cc1`: the composite z-score was 0.253 in [1]; -0.0102 in [2]; -0.0748 in assay [3]; 0.223 in assay [4]; 1.34 in assay [5]; 1.68 in [6]. The figures for the composite z-score (in the assay on Lefty1; in assay [8]) were 0.896 and 0.857, respectively. For the same molecule, the z-score was -1.38 in [7] and -0.0213 (inactive) in assay [9].

Regarding `CCCCN1CC=CC23O[C@@H]4C=CCOC(=O)[C@@H]4[C@H]2C(=O)N(CCCCCCO)[C@@H]3C1=O` (stereo not given in full), the composite z-score in assay [1] is -0.818; in [2], -0.544; in [3], 0.717; in assay [4], -2.1; in [5], -1.55; in [6], -0.802. Besides, the composite z-score in the assay with Lefty1 was -1.25; in assay [8], -1.24. In addition, the z-score in assay [7] was 0.00246; in assay [9], -0.419 (inactive).

Turning to `CN1C(=O)C2C=CC(C(O)c3c(F)cccc3Cl)N(NC(=O)OC(C)(C)C)C2C1=O` (stereo not given), the composite z-score in assay [1] was 1.11; in assay [2], 1.09; in assay [3], 0.427; in assay [4] it was 1.01; in assay [5], 0.453; in assay [6] it was -0.174. Moreover, the composite z-score in the assay with Lefty1 is -0.242; in [8] it was 0.634. In addition, the z-score in assay [7] is 0.584; in [9], 0.682 (inactive).

Take `COC(=O)[C@@]1(Cc2ccccc2)[C@H]2c3cc(C(=O)N(C)C)n(CCc4c[nH]c5ccc(O)cc45)c3C[C@H]2CN1C(=O)c1ccccc1`: the composite z-score in assay [1] is 1.53; in [2], 1.23; in assay [3] it was 0.772; in [4], -0.0969; in [5], 1.35; in [6], -0.0235. In addition, the figures for the composite z-score (in the assay on Lefty1; in [8]) were 0.171 and 0.173, respectively. For the same molecule, the z-score is -0.409 in assay [7] and -2.82 (inactive) in [9].

For `[N-]=[N+]=NCc1ccccc1[C@@H]1OC(c2ccc(OCCCO)cc2)=N[C@]1(CCS(=O)(=O)c1ccccc1)C(N)=O`, the composite z-score worked out at 3.49 in [1]; 1.27 in assay [2]; 1.21 in [3]; 0.973 in assay [4]; 1.44 in [5]; 1.83 in [6]. In addition, the composite z-score with Lefty1 came out at 0.616; in assay [8], 1.09. In addition, the z-score in assay [7] is -0.528; in assay [9] it was -2.98 (inactive).

Take `CC(C)=CCCC(C)=CC(O)C1C=CC2C(=O)N(c3ccccc3)C(=O)C2N1Nc1ccc(C(C)C)cc1` (stereo not given): the composite z-score in [1] is 0.491; in assay [2], 1.22; in assay [3], 0.526; in assay [4] it was 0.998; in [5], 1.12; in assay [6], -0.373. Further, the composite z-score in the assay on Lefty1 was determined as 0.262; in assay [8] it was 1.03. The z-score in [7] was 0.0344; in assay [9] it was 0.43 (inactive).

Turning to `C=CCC(OC(C)=O)[C@@H]1[C@@H](N(Cc2ccc(-c3ccccc3)cc2)C(=O)Cc2ccc(F)cc2)c2cc(OCCCO)ccc2N1C(=O)c1ccc2ccccc2c1` (stereo not given in full), the composite z-score in assay [1] was -0.264; in assay [2] it was -0.0066; in assay [3], 0.16; in assay [4], -0.163; in [5], 0.296; in assay [6] it was 0.288. In addition, the composite z-score is 0.125 with Lefty1 and -0.117 in assay [8]. Besides, the z-score in assay [7] is 1.73; in [9], -0.87 (inactive).

As to `CCOC(=O)C1=CCC(c2ccc(F)cc2)N(S(=O)(=O)c2ccc(C)cc2)C1` (stereo not given), the composite z-score is -0.596 in assay [1]; 0.818 in assay [2]; 1.52 in assay [3]; 0.265 in assay [4]; 0.345 in assay [5]; -0.287 in [6]. For the same molecule, the composite z-score in the assay on Lefty1 came to 0.471; in assay [8], 0.764. The z-score in assay [7] is -0.231; in assay [9], 1.4 (inactive).

Take `O=C1C2C=CC(C(O)COCc3ccccc3)N(Nc3ccc([N+](=O)[O-])cc3)C2C(=O)N1c1ccccc1` (stereo not given): the composite z-score in assay [1] stood at 1.55; in assay [2] it was 1.25; in [3], 1.19; in [4] it was 0.983; in [5], 1.13; in assay [6], 0.119. The composite z-score with Lefty1 came out at 0.638; in assay [8], 0.955. In addition, the values for the z-score in [7] and in assay [9] were -0.738 and 1.54 (inactive), respectively.

`C=CCC(OC(C)=O)[C@@H]1[C@@H](N(Cc2ccc(-c3cccc(C(F)(F)F)c3)o2)C(=O)Cc2ccc(OC)cc2)c2cc(OCCCO)ccc2N1C(=O)c1ccc2ccccc2c1` (stereo not given in full): the composite z-score in [1] was -0.448; in [2] it was -0.811; in assay [3], -0.198; in [4] it was -1; in assay [5], 0.776; in assay [6] it was -0.522. For the same molecule, the composite z-score with Lefty1 is 0.199; in assay [8] it was -0.145. Further, the z-score is -0.322 in assay [7] and 0.535 (inactive) in [9].

For `CCCCN1CC=CC23O[C@@H]4C=CCCOC(=O)C4[C@H]2C(=O)N(CCCCCO)[C@@H]3C1=O` (stereo not given in full), the composite z-score is 1.88 in assay [1]; -0.306 in [2]; 0.779 in assay [3]; -0.905 in assay [4]; -0.592 in assay [5]; -0.437 in [6]. Further, the composite z-score with Lefty1 was -0.0266; in assay [8] it was 0.0604. The figures for the z-score in assay [7] and in assay [9] were 0.976 and -0.469 (inactive), respectively.

In the case of `O=C1[C@H]2C=C(Br)[C@H](C[C@@H]2OCCCCCCO)[C@@]12CO2`, the composite z-score is -0.847 in [1]; -1.57 in [2]; -0.191 in assay [3]; -1.94 in assay [4]; -0.266 in [5]; 0.263 in assay [6]. In addition, the composite z-score is -0.406 in the assay with Lefty1 and -2.03 in assay [8]. Besides, the z-score is -0.363 in assay [7] and 0.364 (inactive) in [9].

Take `COCCCNC(=O)[C@@]1(Cc2ccccc2CN=[N+]=[N-])N=C(c2ccc(OCCCO)cc2)O[C@H]1c1ccccc1CN=[N+]=[N-]`: the composite z-score in assay [1] is 2.03; in assay [2], 1.19; in assay [3], 0.125; in assay [4] it was 0.922; in assay [5], 0.63; in [6], -0.263. Besides, the composite z-score came out at 0.0147 in the assay with Lefty1 and 0.28 in assay [8]. Moreover, the z-score is -0.556 in assay [7] and -2.66 (inactive) in [9].

With `C=C(/C(=C/C[C@H](OC(C)=O)c1ccc(OCCO)cc1)c1cc(C(=O)OC)ccc1OC)C(C)C`, the composite z-score in assay [1] is 1.16; in assay [2], 1.08; in assay [3], 0.413; in [4], 0.812; in [5], 1.13; in assay [6], 1.58. For the same molecule, the composite z-score was determined as 1.55 in the assay with Lefty1 and 0.307 in [8]. The z-score is 1.75 in assay [7] and -2.33 (inactive) in assay [9].

On to `Cc1ccc([C@H]2C(C(=O)O)=CCN2S(=O)(=O)c2ccc(C)cc2)cc1`, for which the composite z-score in [1] was 0.388; in assay [2] it was 0.64; in assay [3], 1.36; in assay [4], -0.169; in [5], 0.585; in assay [6], -0.6. Besides, the composite z-score in the assay on Lefty1 is 0.0829; in assay [8], 0.572. Moreover, the z-score in [7] is -0.575; in assay [9], 0.838 (inactive).

In the case of `C=C(C(=O)CC[C@H](OC(C)=O)c1ccccc1OCCO)C(C)C`, the composite z-score is -0.29 in assay [1]; -0.936 in [2]; -0.385 in assay [3]; -0.262 in [4]; 1.25 in assay [5]; 0.38 in assay [6]. Further, the composite z-score was 0.696 with Lefty1 and -0.209 in assay [8]. The values for the z-score in assay [7] and in [9] were -1.25 and 0.168 (inactive), respectively.

Take `CCCCC(=C=CC[C@@H](O)c1cccc(OCCO)c1)C[C@@H](O)c1ccccn1`: the composite z-score is 2.56 in assay [1]; 0.873 in assay [2]; -0.204 in assay [3]; 0.837 in assay [4]; 1.31 in assay [5]; 0.605 in assay [6]. Moreover, the results for the composite z-score (in the assay on Lefty1; in assay [8]) were 1.2 and 0.26, respectively. Further, the values for the z-score in assay [7] and in assay [9] were 0.0206 and 0.0494 (inactive), respectively.
